Marburg entry inh: qHTS for inhibitors of binding or entry into cells for Marburg Virus; Marburg virus pseudotyped entry inhibition, cell reporter; Potency, µM (doses to about 37.8 µM), without a hit: at the top dose activity change, negative = inhibition, hits mostly inhibitors; 300,000 compounds, 1.8% hits; AID 540276, 2011; calls by dose curve; tested in HEK293 cells
RE007 growth inh: qHTS Assay for Inhibitors of the HIV-1 protein Vpr | S. pombe RE007 Vpr strain, BacTiter-Glo ATP luminescence, 24 h | Potency, µM (titrated, usually from 92.2 µM), inactives show top-dose activity change, negative = less growth, hits mostly inhibitors | 360,000 compounds, 0.21% hits | AID 651644, 2012; active means well fitted falling curve with a large enough effect; inconclusive means small, poorly fitted or top-dose-only effect; inactive means no such curve, though single readings can be large or run the other way; further: nearly all actives have a fitted effect of over 50% in size
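Fission yeast strain RE007, carrying one chromosomally integrated HIV-1 vpr copy, was seeded at OD 0.01 in PMG+AL medium with 23 nL pinned compound. After 24 h at 30 °C and 99% humidity, viability was read by BacTiter-Glo luminescence.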
FMDV inh: High Throughput Screening for Foot and Mouth Disease Virus Antivirals. FMDV antiviral cell-based qHTS. Potency, µM (titrated, usually from 57.9 µM), inactives show at the highest dose activity change, negative = inhibition, most hits filed as inhibitors. 410,000 compounds, 1.2% hits; calls by dose curve; tested in HEK293T cells; further: read-out not given here; nearly all actives have a fitted effect of over 45% in size
LASV entry inh: qHTS for Inhibitors of binding or entry into cells for Lassa Virus; Lassa virus pseudotype entry inhibition, cell reporter; Potency, µM (series often up to 37.9 µM), for the others: at the top dose activity change, negative = inhibition, usual class: inhibitors; 300,000 compounds, 1.2% hits; AID 540256, 2011; calls by dose curve; tested in HEK293 cells; further: nearly all actives have a fitted effect of over 50% in size
Sm TGR inh: qHTS Assay for the Inhibitors of Schistosoma Mansoni Peroxiredoxins; 360,000 compounds, 3% hits; purified TGR, DTNB reduction, TNB absorbance 405 nm; Potency, µM (highest dose often 114 µM), for inactives: top-dose activity change, negative = inhibition, usual class: inhibitors; AID 485364, 2010; Schistosoma mansoni thioredoxin glutathione reductase (TGR), Q962Y6; further: nearly all actives have a fitted effect of over 60% in size
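Kinetic colorimetric format: TGR-catalysed, NADPH-driven DTNB reduction monitored via TNB absorbance. Enzyme dispensed at 20 nM; compound exposure 15 min at room temperature before reaction start.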
HCV inhibitor: qHTS Assay for Inhibitors of Hepatitis C Virus (HCV) | 340,000 compounds, 3.4% hits | Potency, µM (highest dose often 41.8 µM), without a hit: at the top dose activity change, negative = inhibition, usual class: inhibitors | Huh7.5.1 HCVcc-Cre infection, luciferase reporter, 44 h
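Antiviral activity was scored by luciferase reporter output from cells infected with HCVcc-Cre (~0.5 moi) in presence of compound, 44 h infection period, cells seeded 1,000/well 4 h prior.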
An asterisk follows results filed as active; u = inconclusive; x = not tested or not shown; [ ] = remark or other dose. The list is not random: actives were taken first. Their share in the collection is about 7.2%. Unless noted, the call rests on the fitted dose curve; in most records, active means well fitted curve in the direction sought with a large enough effect; inconclusive means small, poorly fitted or top-dose-only effect, or another doubt; inactive means no such curve, though single readings can be large; an effect the other way counts as inactive or inconclusive. On the % scale 0 is the no-effect control and ±100 the full control effect; potency means the concentration at half of the fitted maximal effect.

SMILES	Marburg entry inh	RE007 growth inh	FMDV inh	LASV entry inh	Sm TGR inh	HCV inhibitor
O=C(CCl)N1CCN(S(=O)(=O)Cc2ccccc2)CC1	x	8.3%	28.2µM*	x	15.8µM*	u
CCN(CC)C(=O)c1sc2c(c1C)c(=O)n(-c1ccc(C)c(C)c1)c(=O)n2Cc1cc(=O)n2c(C)cccc2n1	x	x	u	11.4%[46.1 µM]	4.8%	x
Cc1ccc(C)c(COC(=O)c2cc(S(=O)(=O)N3CCCCC3)ccc2N2CCOCC2)c1	u	-11.2%	-26.9%	7.08µM*	-0.7%	-0.4%
Cc1nc2ccc(C(=O)NCC3CCC4(CCN(Cc5cccnc5)CC4)O3)cc2nc1C (configuration not stated)	x	x	-7.7%	x	x	x
COc1ccc(-c2onc(C)c2C)cc1S(=O)(=O)NC1CCC(C)CC1 (configuration not stated)	x	x	11.7%	u	-1.1%	x
CN(C)S(=O)(=O)N1CCC(Oc2cccc(C(=O)N3CCCCCCC3)c2)CC1	-0.9%	13.1%	u	11.2µM*	8.9%	u
Fc1ccc(CN(C2=NCCN2)c2c(Cl)cccc2Cl)cc1	18.3µM*	x	x	u	x	x
Cc1ccccc1C(=O)NC(C)c1nnc2n1CCN(Cc1ccc(F)cc1)CC2 (configuration not stated)	x	x	-0.5%	x	x	x
CCC1CCCCN1C(=O)C1CC(c2cc(Cl)c(OC)cc2OC)=NO1 (configuration not stated)	2.4%	2.3%	x	-1.3%	2.8%	2.8%
Cc1ccc(OCCn2cnc3cc([N+](=O)[O-])ccc3c2=O)cc1	-7.4%	-5.6%	-11.7%	-0.1%	-19.6%	-27.3%
COc1ccccc1N1CCN(CCCCCCOc2ccc(F)cc2)CC1	17.8µM*	2.1%	u	u	-6.5%	u
Cc1nc(-c2ccccc2)sc1-c1nc(-c2ccncc2)ncc1S(=O)(=O)c1ccccc1	4.47µM*	-18.1%	u	u	0.0%	u
N#Cc1c(-c2ccccc2)c(-c2ccccc2)n(Cc2ccco2)c1NC(=O)c1cccs1	u	0.8%	5.2%	u	6.3%	2.82µM*
COc1ccc(C2c3ccc4ccccc4c3Oc3ncn(CCN4CCOCC4)c(=N)c32)cc1OC (configuration not stated)	x	4.2%	-1.7%	x	2.1%	u
CCN(C(=O)c1cnc(NC(C)C)cc1C(F)(F)F)c1ccc(Cl)cc1Cl	u	7.1%	-15.8%	u	15.1%	10µM*
O=C1NC(=O)N(Cc2ccccc2)C(=O)/C1=C\c1ccco1	12.0%[46.1 µM]	1.0%	u	x	-48.0%	20.1%
Cc1[nH]c2ccccc2c1NC(=O)CN1CCN(C(=O)c2ccco2)CC1	-4.7%[14.2 µM]	-5.5%	4.4%	-1.5%	31.6µM*	12.7%
CCOc1ccccc1NC(=O)C1CCCN1S(=O)(=O)c1ccc2nc(-c3ccccc3)[nH]c2c1 (configuration not stated)	x	x	-14.3%	u	5.5%	x
COc1ccc(C2c3c(ncn(CCCN4CCOCC4)c3=N)Oc3ccc4ccccc4c32)cc1OC (configuration not stated)	x	-10.4%	-15.9%	x	13.0%	22.4µM*
N/C(=N/OC(=O)c1cccc([N+](=O)[O-])c1)c1cccc([N+](=O)[O-])c1	u	-5.0%	30.9%	-1.3%	x	u
Clc1cccc(Nc2nc(-c3ccncc3)nc3ccccc23)c1	u	7.3%	-19.7%	u	0.7%	u
CC(=O)OC1(C(C)=O)CCC2C3CC(C(F)(F)F)C4=CC(=O)CCC4(C)C3CCC21C (configuration not stated)	8.91µM*	-2.3%	-5.6%	u	x	u
COC(=O)C1=C(C(=O)OC)[C@@H]2N(C)c3ccccc3[C@@]23CCC(=O)N(CC(C)C)C3=N1	8.1%[14.2 µM]	x	x	x	x	x
COc1ccc(-c2ccc(C(c3c(C)[nH][nH]c3=O)c3c(C)[nH][nH]c3=O)o2)c([N+](=O)[O-])c1	u	-8.6%	x	-28.8%[46.1 µM]	28.2µM*	4.9%
c1ccc(-c2csc3ncnc(NCCN4CCOCC4)c23)cc1	-12.2%	-2.7%	22.4µM*	-29.3%	3.0%	11.2µM*
SMILES	Marburg entry inh	RE007 growth inh	FMDV inh	LASV entry inh	Sm TGR inh	HCV inhibitor
CC1Cn2c(C(=O)NCc3cccc(Br)c3)cc3cccc(c32)S1 (configuration not stated)	x	x	-18.7%	9.6%[46.1 µM]	-0.7%	x
COc1ccc(C(=O)CCN2CCCCCC2)cc1	-4.1%	7.08µM*	-19.5%	-24.1%	17.8%	-17.7%
Cc1ccccc1NC(=O)C1CCN(c2cc(-c3ccccc3)nc3ncnn23)CC1	u	3.1%	35.5µM*	u	-10.4%	32.2%
CC(C)Cn1[nH]c2c3c(ccc2c1=O)C(=O)c1ccccc1C3=O	-28.4%	-11.4%	-1.8%	u	6.0%	11.2µM*
C/C(=N/NS(=O)(=O)c1ccccc1)c1c[nH]c2ccccc12	2.0%[46.1 µM]	-2.4%	-1.7%	27.2%[46.1 µM]	u	-0.7%
CC(=O)NN1C(=O)/C(=C\c2ccccc2)SC1=S	-4.6%	x	2.3%	x	10.1%	-14.6%
Cc1ccc2nc(COc3ccccc3NC(=O)COc3ccc(F)cc3)cc(=O)n2c1	x	x	-13.3%	23.0%[46.1 µM]	-1.4%	x
Cc1c(Cl)cccc1NC(=O)Cn1nnc2sc3c(c2c1=O)CCCC3	0.3%[46.1 µM]	x	4.5%	10.5%[46.1 µM]	7.0%	x
Cc1ccc(S(=O)(=O)NCC(=O)OCC(=O)NCCc2ccccc2)cc1	20.2%	1.0%	-7.9%	7.0%	-1.5%	17.6%
Cc1ccc2c(c1)-c1c(cnc3cc(-c4ccc(Cl)cc4)nn13)CO2	-16.1%[46.1 µM]	x	14.6%	19.9%[46.1 µM]	u	x
CCn1c(C)cs/c1=N\S(=O)(=O)c1ccccc1	x	-0.6%	30.1%	x	4.2%	17.6%
CCOc1ccc(C(C)=O)cc1Cn1nc(C(=O)O)c2ccccc2c1=O	u	34.0%	u	-5.3%	-9.5%	7.94µM*
O=[N+]([O-])c1c(Nc2ccc(O)cc2)cc(Cl)c2nonc12	x	x	22.4µM*	x	0.316µM*	7.08µM*
O=C(Nc1ccc(S(=O)(=O)N2CCOCC2)cc1)c1cc(-c2ccccc2O)n[nH]1	x	-0.3%	0.0%	x	4.6%	-18.0%
COc1ccc(Cl)cc1NC(=O)C1CCN(S(=O)(=O)c2ccc3c(c2)CC(C)N3C(C)=O)CC1 (configuration not stated)	x	x	u	-8.1%[46.1 µM]	-1.1%	x
CCOc1ccc(C(=O)CCC(=O)NN2CCCCC2)cc1	x	-11.7%	1.5%	x	x	x

Screening data: PubChem BioAssay, National Center for Advancing Translational Sciences (NCATS)
